Experiment [1] has as its target Cytochrome P450 3A4 (Homo sapiens) (UniProt P08684). In words: qHTS Assay for Activators of Cytochrome P450 3A4 (AID 885). Further: nearly all actives have a fitted effect of over 65% in size. In outline: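 Using 20nM recombinant human CYP3A4 in potassium phosphate (200mM), substrate Luciferin-PPXE at 25uM, luminescent luciferin detection followed a 60-min RT NADPH reaction; data scaled to 57 uM ketoconazole.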
Background: qHTS replaces the single test concentration by a dilution series.

A short description of experiment [2]: Confirmation and Secondary Assay for Modulators of Hemoglobin Beta Chain Splicing at IVS2 654 locus (AID 910).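 Further: HeLa cells stably carrying EGFP split by mutant beta-globin IVS2-654 intron; % of control where 0% means no effect.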 In outline:
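HeLa cells stably expressing EGFP interrupted by β-globin IVS2-654 intron, seeded overnight in Opti-MEM/2% FCS, then treated 2 days at 37 °C. Restored splicing read as total peak GFP intensity per well by laser scanning cytometry (488 nm excitation, 500–520 nm emission); 500 nM antisense PNA as control.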

Experiment [3] can be described thus: Confirmation and Secondary Assay for Modulators of Hemoglobin Beta Chain Splicing at IVS2 705 locus (AID 930).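 Further: HeLa cells stably expressing the EGFP-705 splicing reporter; GFP fluorescence per well restored by corrected splicing of the IVS2-705 intron in EGFP; % of control where 0% means no effect.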 In outline:
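Read-out: total peak GFP fluorescence per well (488 nm excitation, 500-520 nm emission) by laser-scanning cytometry. Cells: HeLa EGFP-705 splicing reporter, 2 days compound exposure in Optimem/2% FCS.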

The nature of experiment [4]: qHTS Assay for Lipid Storage Modulators (AID 1519; calls by dose curve; on activity change, negative = inhibition: on the % scale 0 is the no-effect control and ±100 the full control effect). The settings on record: Drosophila S3 cells, BODIPY lipid droplet/cell ratio, laser cytometry, cells loaded with oleic acid; for activity change, negative = inhibition: at 57.5 µM (top of the series). A digest of the protocol: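 Cells seeded at 5,000 per well were treated with compounds over a concentration series and loaded with oleic acid (400 uM, as added). Lipid droplet fluorescence (488 nm excitation, 500-530 nm channel) was read by laser-scanning cytometry and normalized to 20 uM Triacsin C.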

The target of experiment [5] is Ubiquitin carboxyl-terminal hydrolase 1 (Homo sapiens) (UniProt O94782). The experiment can be described thus: Inhibitors of USP1/UAF1: Pilot qHTS (AID 504865).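 Further: rhodamine fluorescence freed from ubiquitin-rhodamine substrate followed over time; top concentration of the series differs between compounds; on the % scale 0 is the no-effect control and ±100 the full control effect; nearly all actives have a fitted effect of over 35% in size.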 In outline:
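Kinetic fluorescence assay: 1nM USP1/UAF1, 15 min compound preincubation, then 150nM Ub-Rho; 480/540 nm.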

The mark [6] stands for this setting: measured here: cell count channel max response.
Setting [7] is: measured here: lipid channel max response.

Inconclusive results are not listed. Activity calls are given as the source filed them. Unless noted, the call rests on the fitted dose curve; in most records, active means well fitted curve in the direction sought with a large enough effect; inconclusive means small, poorly fitted or top-dose-only effect, or another doubt; inactive means no such curve, though single readings can be large; an effect the other way counts as inactive or inconclusive.

Ubiquitin carboxyl-terminal hydrolase 1 (Homo sapiens), sequence (O94782 whole entry, looked up): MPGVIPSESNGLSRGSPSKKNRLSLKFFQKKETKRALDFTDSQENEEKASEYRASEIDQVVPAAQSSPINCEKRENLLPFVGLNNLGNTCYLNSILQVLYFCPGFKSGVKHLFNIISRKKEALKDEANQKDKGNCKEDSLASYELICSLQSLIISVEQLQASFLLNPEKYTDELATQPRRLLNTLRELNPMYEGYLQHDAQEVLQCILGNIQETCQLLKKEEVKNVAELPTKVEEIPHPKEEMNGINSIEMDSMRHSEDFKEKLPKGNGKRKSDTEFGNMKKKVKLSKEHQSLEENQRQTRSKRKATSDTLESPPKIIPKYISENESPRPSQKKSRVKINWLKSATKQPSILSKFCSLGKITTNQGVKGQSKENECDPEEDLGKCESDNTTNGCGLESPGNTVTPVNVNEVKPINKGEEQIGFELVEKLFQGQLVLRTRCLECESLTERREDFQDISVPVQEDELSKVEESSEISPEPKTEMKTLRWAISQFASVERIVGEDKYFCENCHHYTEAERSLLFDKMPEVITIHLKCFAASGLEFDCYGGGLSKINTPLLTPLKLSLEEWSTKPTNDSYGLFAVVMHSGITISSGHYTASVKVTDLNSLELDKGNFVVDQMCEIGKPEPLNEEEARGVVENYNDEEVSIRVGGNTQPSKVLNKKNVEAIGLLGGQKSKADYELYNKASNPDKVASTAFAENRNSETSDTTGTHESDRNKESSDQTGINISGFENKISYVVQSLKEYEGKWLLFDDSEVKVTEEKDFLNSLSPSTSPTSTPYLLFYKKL
Cytochrome P450 3A4 (Homo sapiens), sequence (P08684 whole entry, looked up): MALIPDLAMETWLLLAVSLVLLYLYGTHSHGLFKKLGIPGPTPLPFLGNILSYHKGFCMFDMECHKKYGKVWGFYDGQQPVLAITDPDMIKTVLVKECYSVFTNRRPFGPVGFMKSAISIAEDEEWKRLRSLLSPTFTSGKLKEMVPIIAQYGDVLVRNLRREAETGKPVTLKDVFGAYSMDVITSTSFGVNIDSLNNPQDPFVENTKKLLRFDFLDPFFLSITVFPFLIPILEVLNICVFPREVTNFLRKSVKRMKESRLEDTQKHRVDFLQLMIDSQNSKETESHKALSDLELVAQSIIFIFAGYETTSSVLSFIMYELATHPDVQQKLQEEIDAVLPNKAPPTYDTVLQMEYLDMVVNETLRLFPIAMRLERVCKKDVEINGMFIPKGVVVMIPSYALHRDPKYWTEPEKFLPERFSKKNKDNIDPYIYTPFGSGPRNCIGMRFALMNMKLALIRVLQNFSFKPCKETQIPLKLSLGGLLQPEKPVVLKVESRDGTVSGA

As to `COc1cc(-c2oc3cc(O)ccc3c(=O)c2O)ccc1O`, the Potency result in experiment [1], in experiment [2], in experiment [3] and in experiment [5] was “inactive” each time. For the same molecule, in experiment [4], the activity change, negative = inhibition was -2.65% (inactive). Besides, the max response in experiment [4] (setting [6]) is -22.8%; in experiment [4] (setting [7]), -26.5%.

`C[C@@H]1CCC2[C@](C)(CO)C(O)CC[C@@]2(C)[C@@]12CC[C@](CO)(CCO)O2` (stereo not given in full): the Potency result in experiment [1], in experiment [2], in experiment [3] and in experiment [5] was “inactive” throughout. Besides, the activity change, negative = inhibition in experiment [4] was 5.37% (inactive). In addition, the max response in experiment [4] (setting [6]) was 11.4%; in experiment [4] (setting [7]) it was 17.7%.

For `CO[C@]12CC(COC(=O)c3cncc(Br)c3)CN(C)[C@@H]1Cc1cn(C)c3cccc2c13` (stereo not given in full), the Potency result in experiment [1], in experiment [2], in experiment [3] and in experiment [5] was “inactive” in each case. Besides, the activity change, negative = inhibition in experiment [4] was 10.2% (inactive). Moreover, the figures for the max response in experiment [4] (setting [6]) and in experiment [4] (setting [7]) were 10.9% and 29%, respectively.

Turning to `CC1CC2C3CCC4=CC(=O)C=C[C@]4(C)[C@@]3(Cl)C(O)C[C@]2(C)C1(OC(=O)c1ccco1)C(=O)CCl` (stereo not given in full), the Potency result in experiment [1], in experiment [2], in experiment [3] and in experiment [5] was “inactive” throughout. Besides, the activity change, negative = inhibition in experiment [4] was 12.6% (inactive). For the same molecule, the max response in experiment [4] (setting [6]) is -6.79%; in experiment [4] (setting [7]) it was 6.32%.

As to `Cc1cc(=O)oc2c(O)c(O)ccc12`, the Potency entry in experiment [1], in experiment [2], in experiment [3] and in experiment [5] was “inactive” each time. For the same molecule, in experiment [4], the activity change, negative = inhibition is -5.44% (inactive). In addition, the max response in experiment [4] (setting [6]) is -3.48%; in experiment [4] (setting [7]), -9.34%.

Regarding `COc1ccc(C2Oc3cc(OC)cc(OC)c3CC2O)cc1` (stereo not given), the Potency entry in experiment [1], in experiment [2], in experiment [3] and in experiment [5] was “inactive” in each case. Further, the activity change, negative = inhibition in experiment [4] is 5.15% (inactive). The max response in experiment [4] (setting [6]) was 15.1%; in experiment [4] (setting [7]), 23.9%.

In the case of `CCCCN1CCCCC1C(=O)Nc1c(C)cccc1C` (stereo not given), the Potency entry in experiment [1], in experiment [2], in experiment [3] and in experiment [5] was “inactive” each time. In experiment [4], the activity change, negative = inhibition was 7.02% (inactive). Moreover, the max response turned out to be 11.8% in experiment [4] (setting [6]) and 21.2% in experiment [4] (setting [7]).

In the case of `CC1(C)C(O)C=C[C@@]2(C)C1CC(=O)O[C@@]1(C)C3=CC(=O)OC(c4ccoc4)[C@]3(C)CCC21` (stereo not given in full), the Potency entry in experiment [1], in experiment [2], in experiment [3] and in experiment [5] was “inactive” each time. Moreover, the activity change, negative = inhibition in experiment [4] was 9.57% (inactive). The max response in experiment [4] (setting [6]) was determined as 1.87%; in experiment [4] (setting [7]), 14.6%.

On to `COc1cc(O)c(C)c(O)c1`, for which the Potency result in experiment [1], in experiment [2], in experiment [3] and in experiment [5] was “inactive” throughout. For the same molecule, in experiment [4], the activity change, negative = inhibition was 1.69% (inactive). Moreover, the values for the max response in experiment [4] (setting [6]) and in experiment [4] (setting [7]) were 3.91% and 5.62%, respectively.

For `COc1ccc(-c2coc3cc(O)ccc3c2=O)c(OC)c1`, the Potency result in experiment [1], in experiment [2], in experiment [3] and in experiment [5] was “inactive” each time. The activity change, negative = inhibition in experiment [4] was -0.403% (inactive). Besides, the max response stood at 3.06% in experiment [4] (setting [6]) and 3.26% in experiment [4] (setting [7]).

Regarding `O=C1CC(c2ccc(O)c(O)c2)Oc2cc(O)cc(O)c21` (stereo not given), the Potency entry in experiment [1], in experiment [2], in experiment [3] and in experiment [5] was “inactive” in each case. Further, in experiment [4], the activity change, negative = inhibition was 17.7% (inactive). Moreover, the max response is -10.3% in experiment [4] (setting [6]) and 9.21% in experiment [4] (setting [7]).

In the case of `CC1(C)CC23C(=O)CCC(O)C2(C)CCC13` (stereo not given), the Potency entry in experiment [1], in experiment [2], in experiment [3] and in experiment [5] was “inactive” throughout. In experiment [4], the activity change, negative = inhibition is 0.112% (inactive). In addition, the max response in experiment [4] (setting [6]) was determined as 8.4%; in experiment [4] (setting [7]) it was 10.8%.

`COc1ccc(-c2coc3cc(OC(C)=O)cc(OC(C)=O)c3c2=O)cc1`: the Potency result in experiment [1], in experiment [2], in experiment [3] and in experiment [5] was “inactive” in each case. Also, in experiment [4], the activity change, negative = inhibition is -2.95% (inactive). Moreover, the max response was 3.34% in experiment [4] (setting [6]) and 2.84% in experiment [4] (setting [7]).

On to `CC(=O)O[C@](C)(CCC=C(C)C)C1CC=C(C)CC1` (stereo not given in full), for which the Potency result in experiment [1], in experiment [2], in experiment [3] and in experiment [5] was “inactive” each time. Moreover, the activity change, negative = inhibition in experiment [4] was 3.31% (inactive). The max response stood at 17.9% in experiment [4] (setting [6]) and 22% in experiment [4] (setting [7]).

As for `CC(=O)OCC(=O)[C@@]1(O)CCC2C3CC[C@H]4CC(O)CC[C@@]4(C)C3C(=O)C[C@]21C` (stereo not given in full), the Potency result in experiment [2], in experiment [3] and in experiment [5] was “inactive” in each case. Also, in experiment [4], the activity change, negative = inhibition is 4.69% (inactive). Further, the figures for the max response in experiment [4] (setting [6]) and in experiment [4] (setting [7]) were -0.527% and 6.2%, respectively.

Consider `O=C(O)C1=CC(O)[C@@H](O)C(O)C1` (stereo not given in full), for which the Potency result in experiment [2], in experiment [3] and in experiment [5] was “inactive” in each case. Moreover, in experiment [4], the activity change, negative = inhibition was 3.18% (inactive). Further, the max response was 15.5% in experiment [4] (setting [6]) and 22.2% in experiment [4] (setting [7]).

Regarding `COC1C(O)CC(=O)OC(C)C/C=C/C=C/[C@@H](OC2CCC(N(C)C)C(C)O2)C(C)C[C@@H](CC=O)[C@@H]1O[C@H]1OC(C)[C@H](O[C@@H]2C[C@@](C)(O)C(O)C(C)O2)C(N(C)C)C1O` (stereo not given in full), the Potency result in experiment [2], in experiment [3] and in experiment [5] was “inactive” each time. In addition, the activity change, negative = inhibition in experiment [4] was 4.53% (inactive). Moreover, the figures for the max response in experiment [4] (setting [6]) and in experiment [4] (setting [7]) were 15.4% and 26.5%, respectively.

For `CC1(C)SC2C(NC(=O)COc3ccccc3)C(=O)N2C1C(=O)O` (stereo not given), the Potency entry in experiment [2], in experiment [3] and in experiment [5] was “inactive” in each case. Further, in experiment [4], the activity change, negative = inhibition was 3.45% (inactive). Further, the max response in experiment [4] (setting [6]) turned out to be 17.3%; in experiment [4] (setting [7]), 22.6%.

`CC(C)CC(NC(=O)OCC1c2ccccc2-c2ccccc21)C(=O)O` (stereo not given): the Potency entry in experiment [2], in experiment [3] and in experiment [5] was “inactive” each time. Further, the activity change, negative = inhibition in experiment [4] is 2.46% (inactive). Moreover, the max response came out at 10.8% in experiment [4] (setting [6]) and 14.5% in experiment [4] (setting [7]).

Consider `CC(=O)Oc1ccc2c(c1)CCC1C2CC[C@@]2(C)C1CC(OC(C)=O)C2OC(C)=O` (stereo not given in full), for which the Potency entry in experiment [2], in experiment [3] and in experiment [5] was “inactive” each time. Further, in experiment [4], the activity change, negative = inhibition is 5.31% (inactive). The results for the max response in experiment [4] (setting [6]) and in experiment [4] (setting [7]) were 10.1% and 17.4%, respectively.

Turning to `CC(CCC(=O)O)C1CCC2C3C(O)C[C@@H]4CC(O)CC[C@@]4(C)C3CC(O)[C@]12C` (stereo not given in full), the Potency entry in experiment [2], in experiment [3] and in experiment [5] was “inactive” throughout. Also, the activity change, negative = inhibition in experiment [4] was 4.41% (inactive). Further, the max response in experiment [4] (setting [6]) was -4.16%; in experiment [4] (setting [7]), 0.136%.

Turning to `COC1C[C@@H](O[C@@H]2C(C)C(=O)OC(C)C(C)[C@H](OC(C)=O)C(C)C(=O)[C@@]3(CO3)CC(C)C(OC3OC(C)CC(N(C)C)[C@H]3OC(C)=O)C2C)OC(C)[C@@H]1OC(C)=O` (stereo not given in full), the Potency entry in experiment [2], in experiment [3] and in experiment [5] was “inactive” each time. Further, the activity change, negative = inhibition in experiment [4] is 6.97% (inactive). In addition, the max response in experiment [4] (setting [6]) is 18.9%; in experiment [4] (setting [7]), 24.4%.

Regarding `CC1(C)C2(Cl)C(Cl)C(Cl)C(Cl)(C(Cl)Cl)C1(Cl)C2Cl` (stereo not given), the Potency result in experiment [2], in experiment [3] and in experiment [5] was “inactive” in each case. In addition, the activity change, negative = inhibition in experiment [4] was 3.3% (inactive). Besides, the max response in experiment [4] (setting [6]) worked out at 3.76%; in experiment [4] (setting [7]), 3.86%.

Consider `CON`, for which the Potency result in experiment [2], in experiment [3] and in experiment [5] was “inactive” in each case. The activity change, negative = inhibition in experiment [4] was 4.31% (inactive). Further, the max response in experiment [4] (setting [6]) was determined as 12.5%; in experiment [4] (setting [7]), 21.6%.

For the molecule `C[C@]12C=CC(=O)C=C1CCC1C2C(=O)C[C@]2(C)C1CC[C@]2(O)C(=O)CO` (stereo not given in full), the Potency result in experiment [2], in experiment [3] and in experiment [5] was “inactive” each time. Moreover, the activity change, negative = inhibition in experiment [4] was 8.15% (inactive). For the same molecule, the max response in experiment [4] (setting [6]) turned out to be 19.1%; in experiment [4] (setting [7]), 31.9%.

In the case of `CC(=O)SC1CC2=CC(=O)CC[C@@]2(C)C2CC[C@@]3(C)[C@@H](CC[C@@]34CCC(=O)O4)C12` (stereo not given in full), the Potency result in experiment [2], in experiment [3] and in experiment [5] was “inactive” in each case. Further, the activity change, negative = inhibition in experiment [4] is -11.4% (inactive). In addition, the results for the max response in experiment [4] (setting [6]) and in experiment [4] (setting [7]) were 20.1% and 9.46%, respectively.

The values are drawn from PubChem BioAssay (NCATS).
